# ALDH1A1 block: qHTS Assay for Inhibitors of Aldehyde Dehydrogenase 1 (ALDH1A1); Purified ALDH1A1, NADH fluorescence, propionaldehyde substrate; Aldehyde dehydrogenase 1A1 (Homo sapiens), P00352; 7.3% of 220,000 active; Potency, µM (titrated, usually from 75.3 µM), actives largely listed as inhibitors; active = well fitted inhibition curve with a large enough effect, not every such curve was filed as active; inconclusive = small, poorly fitted or top-dose-only effect, or another doubt; inactive = no such curve, though single readings can be large or run the other way
# HPGD inh: qHTS Assay for Inhibitors of HPGD (15-Hydroxyprostaglandin Dehydrogenase) | Potency, µM, most hits filed as inhibitors | 15-hydroxyprostaglandin dehydrogenase [NAD(+)] (Homo sapiens), P15428 | 4.3% of 150,000 active | purified HPGD, NADH fluorescence kinetic, PGE2 substrate; active = well fitted inhibition curve with a large enough effect, not every such curve was filed as active; inconclusive = small, poorly fitted or top-dose-only effect, or another doubt; inactive = no such curve, though single readings can be large or run the other way
# Target sequence (P15428 whole entry, looked up): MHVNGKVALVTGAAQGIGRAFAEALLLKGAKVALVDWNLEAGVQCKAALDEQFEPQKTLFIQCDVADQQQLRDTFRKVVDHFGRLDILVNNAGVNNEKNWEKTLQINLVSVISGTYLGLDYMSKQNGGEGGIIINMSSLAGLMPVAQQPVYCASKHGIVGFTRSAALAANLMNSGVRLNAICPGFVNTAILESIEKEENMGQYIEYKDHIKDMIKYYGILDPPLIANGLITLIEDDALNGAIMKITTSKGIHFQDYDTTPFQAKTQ
#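 20 nM HPGD preincubated 15 min at room temperature with compound in 50 mM Tris-HCl pH 8, 0.01% Tween 20. Started with 1 mM NAD+ and 30 uM prostaglandin E2; NADH fluorescence (360/450 nm) read 5 times over 30-s intervals, last minus first.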
# IMPase Li cell: qHTS Assay for Identifying the Cell-Membrane Permeable IMPase Inhibitors: Potentiation with Lithium. CHO-M1 cells, IP1 TR-FRET (IP-One), carbachol + lithium. Potency, µM (series often up to 59.4 µM), hits mostly inhibitors. 0.35% of 210,000 active. AID 1457, 2008;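 note: IP1 builds up when IMPase is blocked and the TR-FRET signal falls; nearly all actives have a fitted effect of over 50% in size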
#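 Lithium-sensitised IP1 accumulation assay; M1-expressing CHO cells treated 30 min at 37C with compound. Competitive antibody detection by time-resolved FRET followed a 10 min room-temperature lysis step.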
# Lamin A splicing: qHTS Assay for Modulators of Lamin A Splicing | HeLa LMNA splicing GFP/RFP minigene ratio, 48 h | Potency, µM (titrated, usually from 46.1 µM), usual class: inhibitors | 0.01% of 200,000 active | AID 1487, 2009; active = well fitted inhibition curve with a large enough effect in the signal ratio, with a control signal flat, not every such curve was filed as active; inconclusive = small, poorly fitted or top-dose-only effect, or effect the other way, or a change in a side signal; the % refers to the signal ratio
#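 Read-out is the ratio of GFP to DsRed2 object intensity, acquired by 488 nm laser-scanning cytometry on HeLa lamin A-EGFP minigene reporter cells. Compound incubation 48 hrs at 37 °C in Opti-MEM with 2% FBS; DMSO 0.5% final.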
# Luc counter: Counterscreen for Luciferase (Kinase-Glo TM) Inhibition | 0.28% of 200,000 active | Luciferin 4-monooxygenase (Photuris pensylvanica), Q27757 | Potency, µM (doses to about 38.3 µM), usual class: inhibitors | AID 1379, 2008 | Kinase-Glo luciferase, ATP luminescence, 8 min; note: nearly all actives have a fitted effect of over 60% in size
#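 Light output from Kinase-Glo luciferase with luciferin and 10 uM ATP in 50 mM imidazole pH 7.2, KCl, MgCl2, Tween 20, BSA; compound pin-delivered, 8-min ambient incubation, then luminescence read.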
# Hits are given with their value; . = inactive; ? = inconclusive; / = no result shown; [ ] = dose if it differs, or a comment. A selection: hits, their analogues and other compounds. The true share with any hit is near 9%. Unless noted, calls come from the whole dose curve; as a rule, active = well fitted curve in the direction sought with a large enough effect; inconclusive = small, poorly fitted or top-dose-only effect, or another doubt; inactive = no such curve, though single readings can be large; an effect the other way counts as inactive or inconclusive.
SMILES,ALDH1A1 block,HPGD inh,IMPase Li cell,Lamin A splicing,Luc counter
O=C(Nc1nc2ccc(F)cc2s1)c1ccccn1,.,/,.,/,11.2µM
CCc1cc(C(=O)NNC(=O)CCl)sc1C,?,/,.,/,.
Cc1ccccc1NC(=O)Nc1ccccc1C(N)=O,.,/,.,/,.
O=c1[nH]c2cc3c(cc2cc1CN(CC1CCCO1)S(=O)(=O)c1ccc(Cl)cc1)OCCO3 (centres undefined),?,?,.,.,.
COc1c2ccccc2nc2occc12,.,.,.,/,.
CCOC(=O)NC(=O)c1cn(N(C)c2ncc(C(F)(F)F)cc2Cl)c(=O)[nH]c1=O,.,/,.,.,.
CCN(CC)S(=O)(=O)c1ccc2c(c1)nc(CN(C)C(=O)Nc1ccc(F)cc1)n2C,/,/,/,.,/
CC(=O)NC(NC(=S)Nc1ccc(N=Nc2ccccc2)cc1)C(Cl)(Cl)Cl (centres undefined),12.6µM,.,.,?,.
CC(=O)NCCNc1ncnc2ccc(-c3ccc4c(c3)OCO4)cc12,?,/,.,.,/
O=C(Nc1nccs1)c1ccc(-c2ccc(Cl)cc2)o1,.,/,.,.,.
CCOc1ccc(-c2cc(CCCC(=O)N3CCN(c4ccc(OC)cc4)CC3)no2)cc1,20µM,.,.,?,.
Cc1ccc(-c2nn(C)c(=O)c3ccccc23)cc1CNC(=O)c1ccco1,.,3.55µM,.,.,.
S=c1[nH]nc(-c2ccco2)n1/N=C/c1ccccc1Cl,10µM,/,/,.,/
O=[N+]([O-])c1ccc(/C=[N+](\[O-])CCO)o1,.,/,/,/,/
CC(=O)Nc1sc2c(c1C(c1ccncc1)N1CCOCC1)CCCC2 (centres undefined),25µM,/,.,?,.
Cc1cc(SCC(=O)OCC(=O)N2CCN(C(=O)c3ccco3)CC2)c(C)cc1Br,32µM,.,.,.,.
Cc1ccc(S(=O)(=O)c2nc(NN(C)C)sc2Cl)cc1,.,/,.,/,.
CCN(Cc1ccncc1)S(=O)(=O)c1ccc(C(C)=O)cc1,7.94µM,.,.,?,.
COc1cc(OC)cc(N(C(=O)CNC(=O)c2cccs2)C(C(=O)NCC2CCCO2)c2ccc(OC)c(OC)c2)c1 (centres undefined),.,/,.,.,.
COc1cc(C(=O)N(CCCN(C)C)c2nc3c(OC)cccc3s2)cc(OC)c1OC,/,/,/,.,/
CCCSc1nc(SCC(=O)NCc2ccccc2)c2c3c(sc2n1)COC(C)(C)C3,.,.,10µM,.,.
O=C(Cn1[nH]c(=O)c2ccccc2c1=O)Nc1cccnc1,.,/,.,/,.
Cc1cccn2c(=O)c(/C=C(\C#N)C(=O)NCc3ccco3)c(N3CCCCC3)nc12,14.1µM,31.6µM,.,.,.
CCOc1cccc(-c2nnc3n2N=C(c2cc(OC)ccc2OC)CS3)c1,28µM,25µM,.,?,.
O=Cc1ccc(-n2cc(C=O)c3ccccc32)cc1,11µM,/,.,.,.
SMILES,ALDH1A1 block,HPGD inh,IMPase Li cell,Lamin A splicing,Luc counter
COc1cccc(/C=C/C(=O)OCC(=O)Nc2cc(C(F)(F)F)ccc2Cl)c1,?,?,.,.,.
Cc1sc2nc(CSCC(=O)Nc3ccccc3C#N)[nH]c(=O)c2c1C,?,.,.,?,.
Cc1cccc(NNC(N)=S)c1,8.9µM,/,.,/,.
O=C(NCCCCNC(=O)c1ccco1)c1ccco1,.,.,.,.,.
CCCc1cc(C(=O)Nc2sc(C(C)=O)c(C)c2C(=O)OCC)no1,25µM,?,.,.,.
O=C(N/N=C/C1C(c2ccccc2)C1(Cl)Cl)c1cccc(Br)c1 (centres undefined),11µM,.,.,.,.
CC(=O)C(C(C)=O)c1c(Cl)c(O)c(O)c2c(C(=O)c3ccccc3)coc12,.,3.2µM,.,?,.
COc1ccc(OCC(O)CNC(=O)/C=C/c2cccc([N+](=O)[O-])c2)cc1 (centres undefined),.,/,.,.,.
O=C(CN1C(=O)C2CC=CCC2C1=O)NCc1cccs1 (centres undefined),28.2µM,/,.,.,.
CCNC(=O)/C(C#N)=C/c1c(N(Cc2ccccc2)Cc2ccccc2)nc2ccccn2c1=O,16µM,.,.,?,.
COC(=O)COC(=O)c1ccc(-n2nnnc2SC)cc1,?,.,.,.,.
c1ccc(-n2nnnc2OCCOc2nnnn2-c2ccccc2)cc1,2.51µM,.,.,.,.
Cc1cccc(CCNC(=O)CN(C)S(=O)(=O)c2ccc3c(c2)c(=O)n(C)c(=O)n3C)c1,.,.,.,.,.
Cc1cc(C)nc(N2CCC(C(=O)NCc3ccccc3F)CC2)n1,.,/,.,.,.
Cc1ccc(NC(=O)COC(=O)Cn2cnc3c2c(=O)n(C)c(=O)n3C)cc1Cl,.,/,.,/,.
O=Cc1ccc(N2CCCC2)c([N+](=O)[O-])c1,?,/,.,.,.
Cc1ccc(/C=c2\sc3nc(-c4ccccc4Br)nn3c2=O)o1,13µM,20µM,.,.,.
CCC(C)C1C(C#N)=C(N)OC2=C1C(=O)CC(C)(C)C2 (centres undefined),11µM,.,.,.,.
Cc1ccc(N2CCN(C(=S)c3ccc(N(C)C)cc3)CC2)cc1,7.9µM,25µM,.,?,.
Cc1ccc(C)c(S(=O)(=O)Nc2ccc3scnc3c2)c1,1.8µM,.,.,.,.
COc1ccccc1C(=O)OCc1ccc2sc(C)nc2c1,.,/,.,/,.
O=C(COC(=O)c1cnccn1)c1ccc2c(c1)CCCC2,28µM,.,.,.,.
CC(C)COC(=S)Nc1ccccc1,25µM,11µM,.,.,.
CC(C)N1C(=O)S/C(=C/c2cccnc2)C1=O,13µM,.,.,.,.
O=C(NC(=S)N1CCCc2ccccc21)c1ccco1,?,/,.,.,.
SMILES,ALDH1A1 block,HPGD inh,IMPase Li cell,Lamin A splicing,Luc counter
COC(=O)c1sccc1NC(=S)N1CCN(c2ccccc2)CC1,.,.,.,?,.
COc1cc(C=O)ccc1OCCOCCOc1cc(C)ccc1Cl,.,/,/,?,/
CCOC(=O)C1CCCN(C2CC(=O)N(c3cccc(C(F)(F)F)c3)C2=O)C1 (centres undefined),8.9µM,.,.,.,.
COCCN(C(=O)CNC(=O)c1cccs1)C(C(=O)NC(C)(C)C)c1ccccc1 (centres undefined),.,/,.,.,.
COc1ccc(CNC(=O)CN(Cc2ccccc2)C(=O)c2csnn2)cc1,?,.,.,.,.
COc1ccc(NS(=O)(=O)c2ccc(I)cc2)cc1N1CCN(C)CC1,?,.,.,/,.
COc1ccc(O)c(C(=O)c2cnc3c(c2)c(=O)[nH]c(=O)n3C)c1,.,28µM,.,.,.
C=CCCCCCCCCCCCc1ccco1,?,0.79µM,.,.,.
NNS(=O)(=O)c1ccc(Cc2ncc(C(F)(F)F)cc2Cl)s1,3.16µM,.,.,.,.
c1ccc2c(c1)OCC(c1nnc3sc(-c4ccc5c(c4)OCO5)nn13)O2 (centres undefined),?,?,.,?,.

# From PubChem
